# In PubChem BioAssay AID651725 (National Center for Advancing Translational Sciences (NCATS), 2012):
# Screen size: about 360,000 compounds; about 2,000 (0.56%) were called active. Roughly 2% stayed inconclusive and do not appear here. This is one part of a sample in which actives are shown more often than they occur. Values without a mark were called inactive. No stated cut-off is given here; in the data, active means activity change below about -65%; inconclusive means mostly about -30% to -63%; inactive means weaker than that.
# Target: Homeobox protein SIX1 (Homo sapiens) + Protein phosphatase EYA2 (Homo sapiens) (UniProt Q15475+O00167)
# Test: qHTS Assay for Inhibitors of the Six1/Eya2 Interaction
# Details: AlphaScreen GST-Six1/His-Eya2 binding, biochemical; stronger effect = lower value
# Method in brief: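 AlphaScreen luminescence read after one hour at 37 °C in darkness. Pin-transferred compounds met GST-Six1 and His-Eya2 protein (5X stock 250 nM/500 nM) plus glutathione donor and Ni-chelate acceptor beads (5X, 50 ug/mL).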
# On the % scale 0 is the no-effect control and ±100 the full control effect.
# Homeobox protein SIX1 (Homo sapiens) + Protein phosphatase EYA2 (Homo sapiens), sequence (O00167 whole entry, looked up): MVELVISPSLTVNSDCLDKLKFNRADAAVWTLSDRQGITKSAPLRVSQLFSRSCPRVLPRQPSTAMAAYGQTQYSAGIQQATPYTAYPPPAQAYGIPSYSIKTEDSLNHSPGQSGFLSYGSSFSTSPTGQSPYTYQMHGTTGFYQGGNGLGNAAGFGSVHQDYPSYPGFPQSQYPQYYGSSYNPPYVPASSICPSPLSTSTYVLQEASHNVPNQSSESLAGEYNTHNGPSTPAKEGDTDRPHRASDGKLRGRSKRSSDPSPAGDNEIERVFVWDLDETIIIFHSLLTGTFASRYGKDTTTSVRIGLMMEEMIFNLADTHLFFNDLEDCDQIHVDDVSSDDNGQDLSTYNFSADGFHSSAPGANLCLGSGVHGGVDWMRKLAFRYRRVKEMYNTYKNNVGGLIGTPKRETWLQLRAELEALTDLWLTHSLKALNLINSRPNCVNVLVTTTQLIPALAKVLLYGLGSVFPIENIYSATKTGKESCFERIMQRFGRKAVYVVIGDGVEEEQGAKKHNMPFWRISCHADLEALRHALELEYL
# Homeobox protein SIX1 (Homo sapiens) + Protein phosphatase EYA2 (Homo sapiens), sequence (Q15475 whole entry, looked up): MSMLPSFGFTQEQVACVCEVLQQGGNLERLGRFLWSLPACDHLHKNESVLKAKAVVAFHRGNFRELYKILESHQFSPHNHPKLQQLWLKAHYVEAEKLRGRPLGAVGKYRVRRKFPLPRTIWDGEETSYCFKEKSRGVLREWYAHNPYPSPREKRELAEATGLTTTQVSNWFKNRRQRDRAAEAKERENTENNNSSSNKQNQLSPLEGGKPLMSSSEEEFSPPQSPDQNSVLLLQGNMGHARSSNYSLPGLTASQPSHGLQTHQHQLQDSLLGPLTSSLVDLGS
row,SMILES,activity change
1,O=C1NC[C@H](Cc2ccc(O)cc2)N(C[C@@H]2CCCN2C[C@H](Cc2ccccc2)N2C[C@H](Cc3ccccc3)N(CC3CCCCC3)C(=O)C2=O)C1=O,9.57%
2,O=C(C(=O)N1CCN(c2ccccc2)CC1)c1ccc2c(c1)OCO2,9.9%
3,CC(C)(C)OC(=O)NCCCCCNC(=O)c1[nH]cnc1C(=O)Nc1nccs1,-76.4% (active)
4,C=C1C(=O)OC2C1CCC(C)=CCCC1(C)OC21 (configuration not stated),10.7%
5,COc1cccc(/C=N\NC(=O)C2=NNC(=O)C2C)c1O (configuration not stated),-90.9% (active)
6,CC1CN(C(=O)c2cccc(NS(=O)(=O)c3ccc(Br)cc3)c2)CC(C)O1 (configuration not stated),-2.46%
7,C/C(=N/Nc1ccc(Cl)cc1)c1cnnc(-c2ccccc2)n1,9.69%
8,CC(C)(C)C(=O)NCCCNc1ccc([N+](=O)[O-])cc1,-1.69%
9,CC(C)(C)Nc1nc(-c2ccccn2)nc2ccccc12,-89.4% (active)
10,CCOc1cccc(/C=N/N2C(=O)CSC2=S)c1O,-92.8% (active)
11,CCc1c(-c2ccc(F)cc2)ncn1Cc1cccc(-c2ccccc2)c1,-29.6%
12,CCOC(=O)c1sc(/N=C/C2=C(O)CC(C)(C)CC2=O)c(C(=O)OCC)c1C,-0.173%
13,CCCc1nc2ccccc2n1C(C)C(=O)NC(C)(C)C (configuration not stated),-4.69%
14,COc1ccc(/C=N/NC(=O)C2CC2)c(OC)c1OC,3.31%
15,CCOc1ccc(N/C(N)=N/c2nc(C)c(C)c(=O)[nH]2)cc1,1.12%
16,COC(=O)c1ccc(NC(=O)CSc2nc(N)c(NC(=O)c3ccc(Br)o3)c(=O)[nH]2)cc1,-66.4% (active)

row,SMILES,activity change
1,O=C(Cc1ccc(Cl)cc1)c1ccccc1,4.47%
2,O=C(COc1ccccc1F)Nc1nc(-c2ccccn2)cs1,-84.1% (active)
3,O=S(=O)(c1ccc(F)cc1)N1CC=C(c2ccccc2)CC1,11.2%
4,COc1cccc(/C=N/Nc2ncc(C(F)(F)F)cc2Cl)c1O,-91.7% (active)
5,O=C1NC[C@H](CCCCN2C[C@H](Cc3ccc(O)cc3)N(CC3CCCCC3)C(=O)C2=O)N(CCc2ccccc2)C1=O,3.83%
6,Oc1ccc(N=Nc2nccs2)c(O)c1,-77.5% (active)
7,COc1ccc(CC(N)c2csc(NC(=O)Cc3ccccc3)n2)cc1 (configuration not stated),-12.1%
8,Oc1ccc2nc(Cc3ccccc3)[nH]c2c1,-2.17%
9,Nc1c(C(=O)c2cccs2)sc2nsc(SCCN3CCCCC3)c12,19.7%
10,Cc1ccc(Cn2cc(CN3CC(N4CCN(C)CC4)CS3(=O)=O)nn2)cc1 (configuration not stated),2.69%
11,CC(C)CN1C(=O)CN(S(C)(=O)=O)CC1(C)C(=O)NCc1ccccc1 (configuration not stated),5.67%
12,COC(=O)[C@]12CCCCC=C1N(Cc1ccc(Cl)cc1Cl)C(=O)[C@H](CC(=O)NCc1cccc3ccccc13)C2,-10.1%
13,COc1ccc(S(=O)(=O)N[C@@H]2C=C[C@@H](CC(=O)N3CCc4ccccc4C3)O[C@@H]2CO)cc1,-3.17%
14,CC(=NNC(=O)c1ccc2nc[nH]c2c1)c1ccc(Br)cc1,0.936%
15,COC(=O)[C@]12CCCCC=C1N(Cc1ccc3c(c1)OCO3)C(=O)[C@H](CC(=O)NCc1cccs1)C2,-7.98%
16,Cc1ccc(S(=O)(=O)N[C@H](CO)C(C)C)cc1,4.31%
